Measurements from PubChem BioAssay (EPA / NIEHS).
The source made the active and inactive calls. How the source made its calls: active means hit-call score of the fitted dose curve at least 0.9, where 1 is the maximum; inactive means score below 0.9.

Experiment: ATG_AP_1_CIS: Attagene CIS-FACTORIAL HepG2 Assay for human Activator Protein 1 (AP-1) (AID 2282931)
Details: HepG2 Attagene cis-factorial AP-1 reporter mRNA; actives raise or lower the signal
Experimental: ATG_CIS is a cell-based, multiplexed-readout assay that uses HepG2, a human liver cell line, with measurements taken at 24 hours after chemical dosing in a 24-well plate.ATG_AP_1_CIS is one of 52 assay component(s) measured or calculated from the ATG_CIS assay. It is designed to make measurements of mRNA induction, a form of inducible reporter, as detected with fluorescence intensity signals by Reverse transcription polymerase chain reaction (RT-PCR) and Capillary electrophoresis technology.Data from the assay component ATG_AP_1_CIS was analyzed into 1 assay endpoint. This assay endpoint, ATG_AP_1_CIS, was analyzed with bidirectional fitting relative to DMSO as the negative control and baseline of activity. Using a type of inducible reporter, measures of mRNA for gain or loss-of-signal activity can be used to understand the reporter gene at the transcription factor-level as they relate to the gene FOS and JUN. Furthermore, this assay endpoint can be referred to as a primary readout, because this assay has produced multiple assay endpoints where this one serves a reporter gene function. To generalize the intended target to other relatable targets, this assay endpoint is annotated to the dna binding intended target family, where the subfamily is basic leucine zipper.
Human liver HepG2 cells are transiently transfected with multiple reporter transcription units (MRTUs) in 6-well plates using FuGene 6 reagent (Roche; 3 ml FuGene/1 mg DNA). The MRTU constructs are regulated by a cis-regulating element (promoter). […] A major difference between the CIS and TRANS system is that in CIS activities of endogenous TFs are measured, whereas the TRANS assay evaluates changes in activities of exogenous, chimeric NR-Gal4 proteins. […] At the end of 24 hour incubation, total RNA was isolated using TriZol reagent (Invitrogen). The isolated RNA is then reverse-transcribed using oligo(dT) primer and Mo-MLV reverse transcriptase (Invitrogen) with DNAse I (Ambion) treatment for 30 min. The one-tenth of the produced cDNA was amplified by PCR using Taq DNA polymerase (Invitrogen) and two reporter sequence-specific primers. The PCR products were fluorescently labeled by primer extension with 6-arboxyfluorescein (6-FAM) 5'-labeled reporter sequence-specific primer (2 min at 95 C, 20 s at 68 C and 10 min at 72 C) and these products were digested with 5U of HpaI (New England Biolabs) for 2h at 37 C. The fragments were purified using Qiaquick PCR columns (Qiagen), analyzed on an ABI 3130xL genetic analyzer (Applied Biosystems) with peak positions identified by using a set of X-rhodamine (ROX)-labeled MapMarker1000 molecular weight standards (BioVentures). The raw capillary electrophoresis data was processed using Attagraph software (Attagene).

| SMILES | AC50 | outcome |
| --- | --- | --- |
| [Cl][Au]([Cl])[Cl] | 72.6 µM (active) | – |
| CCCC[O][Al]([O]CCCC)[O]CCCC | – | inactive |
| O=C(O)c1cccnc1C(=O)O | – | inactive |
| CC(=O)O[C@H]1C[C@@H]2CC[C@@]1(C)C2(C)C | – | inactive |
| O=C(Nc1ccc([N+](=O)[O-])cc1)Nc1ccc([N+](=O)[O-])cc1 (tested in a mixture with another compound) | – | inactive |
| Oc1ccc2cc(SSc3ccc4cc(O)ccc4c3)ccc2c1 | 100 µM (active) | – |
| CC(C)Nc1nc(N)nc(Cl)n1 | – | inactive |
| C[C@H]1C[C@@H](O)CC(C)(C)C1 | – | inactive |
| CCCCCCCCN1CCCC1=O | – | inactive |
| CCCCCC(C=O)=Cc1ccccc1 | – | inactive |
| COCCOC(=O)c1ccccc1C(=O)OCCOC | – | inactive |
| Cc1c(OCC(F)(F)F)ccnc1CS(=O)c1nc2ccccc2[nH]1 (stereo not given) | – | inactive |
| CC(C)(C)CC(C)(C)c1ccc(OCCOCC[N+](C)(C)Cc2ccccc2)cc1 | 8.35 µM (active) | – |
| O=CN1CCOCC1 | – | inactive |
| Nc1c(Cl)cc(Cl)cc1[N+](=O)[O-] | – | inactive |
| O=Cc1ccccc1S(=O)(=O)O | – | inactive |
| CCCCCCC(C)(C)S | – | inactive |
| COC(=O)c1ccc(OC)cc1 | – | inactive |
| CCCCCCCCCCCCN1CCCCCC1=O | 11.1 µM (active) | – |
| CCC(=O)O[C@@H]1C[C@H]2CC[C@]1(C)C2(C)C | – | inactive |

| SMILES | AC50 | outcome |
| --- | --- | --- |
| CCCC(=O)C(CC)Sc1ccoc1C (stereo not given) | 26.5 µM (active) | – |
| C=CC(=O)OCCCC | – | inactive |
| CCCCSCCCC | – | inactive |
| C=C(C)C(=O)OCCOCCOCCOCCOC(=O)C(=C)C | – | inactive |
| Cc1cccc(Nc2ccccc2)c1 | 139 µM (active) | – |
| C=C(C#N)C(=O)OCC | – | inactive |
| C=Cc1ccc(C(C)(C)C)cc1 | – | inactive |
| Cc1ncc([N+](=O)[O-])n1CCO | – | inactive |
| CC(C)c1ccccc1O | – | inactive |
| C1CCCCC1 | – | inactive |
| CCCCCCC(CO)CCCC (stereo not given) | – | inactive |
| COc1ccc(COC(C)=O)cc1 | – | inactive |
| CCCCCCCCCC(C)C=O (stereo not given) | – | inactive |
| CCCCC(CC)C(=O)OC(C)C (stereo not given) | – | inactive |
| C#CC(C)(O)CC(C)C (stereo not given) | – | inactive |
| O=C(CS)OCCOC(=O)CS | 58.7 µM (active) | – |
| CSCCC=O | – | inactive |
| C=C(C)[C@@H]1CC=C(C)C(=O)C1 | – | inactive |
| Nc1ccc(N)c2c1C(=O)c1ccccc1C2=O | – | inactive |
| CCN(CCN)c1cccc(C)c1 | – | inactive |
